# From publication PMC7862700, “An all-to-all approach to the identification of sequence-specific readers for epigenetic DNA modifications on cytosine”
# Tests used:
# Assay in all cases: DAPPL (digital affinity profiling via proximity ligation, sequencing); 10 mM Tris-HCl pH 7.5, 50 mM NaCl, 1 mM DTT, 4% glycerol, room temperature, 30 min; GST-TFs on glutathione beads, 16-mer random dsDNA library, 0.1% formaldehyde crosslink after washing; high values mean tight binding
# Settings in all cases: protein: recombinant; tags: N-terminal GST; dsDNA, one strand shown
# FLI1 = target: T1, FLI1 (Homo sapiens, UniProt Q01543 1-452)
# T1 sequence: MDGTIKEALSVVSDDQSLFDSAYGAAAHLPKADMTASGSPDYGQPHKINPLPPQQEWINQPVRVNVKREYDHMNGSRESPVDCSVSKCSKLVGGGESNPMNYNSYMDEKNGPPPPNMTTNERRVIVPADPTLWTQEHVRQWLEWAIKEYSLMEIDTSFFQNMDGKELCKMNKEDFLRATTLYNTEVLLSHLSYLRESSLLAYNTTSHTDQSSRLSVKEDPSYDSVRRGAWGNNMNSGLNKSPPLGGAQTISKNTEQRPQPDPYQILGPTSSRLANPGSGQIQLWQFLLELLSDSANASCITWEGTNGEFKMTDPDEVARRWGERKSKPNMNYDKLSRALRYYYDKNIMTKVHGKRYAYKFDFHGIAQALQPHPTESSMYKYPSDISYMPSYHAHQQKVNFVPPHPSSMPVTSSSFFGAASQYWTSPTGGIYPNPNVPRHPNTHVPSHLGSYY
# How it was run: (§1)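 Human transcription factors were made in yeast as GST fusions, captured on glutathione beads and barcoded with DNA. With a tag-only sample included, the pool was incubated with 200 nmole of a random double-stranded 16-mer DNA library in Tris/NaCl/DTT/glycerol buffer at room temperature for 30 min, then crosslinked with 0.1% formaldehyde after washing, ligated by proximity, amplified and sequenced. For binding signal, each hexamer's read frequency for a factor is divided by its frequency for the tag-only sample.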
# ELK1 = target: T2, ELK1 (Homo sapiens, UniProt P19419 1-428)
# T2 sequence: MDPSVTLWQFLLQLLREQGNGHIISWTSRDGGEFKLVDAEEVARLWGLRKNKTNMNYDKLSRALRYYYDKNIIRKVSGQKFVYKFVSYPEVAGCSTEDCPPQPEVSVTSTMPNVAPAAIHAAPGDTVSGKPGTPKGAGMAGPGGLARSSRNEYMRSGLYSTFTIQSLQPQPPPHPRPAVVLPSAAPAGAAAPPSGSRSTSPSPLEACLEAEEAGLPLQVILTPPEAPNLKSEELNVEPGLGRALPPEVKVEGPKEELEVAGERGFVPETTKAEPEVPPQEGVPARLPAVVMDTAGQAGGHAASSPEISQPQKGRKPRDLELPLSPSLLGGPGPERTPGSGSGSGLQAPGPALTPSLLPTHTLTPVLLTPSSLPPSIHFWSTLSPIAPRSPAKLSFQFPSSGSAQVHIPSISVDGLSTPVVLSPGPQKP
# How it was run: as §1
# GABPA = target: T3, GABPA (Homo sapiens, UniProt Q06546 1-454)
# T3 sequence: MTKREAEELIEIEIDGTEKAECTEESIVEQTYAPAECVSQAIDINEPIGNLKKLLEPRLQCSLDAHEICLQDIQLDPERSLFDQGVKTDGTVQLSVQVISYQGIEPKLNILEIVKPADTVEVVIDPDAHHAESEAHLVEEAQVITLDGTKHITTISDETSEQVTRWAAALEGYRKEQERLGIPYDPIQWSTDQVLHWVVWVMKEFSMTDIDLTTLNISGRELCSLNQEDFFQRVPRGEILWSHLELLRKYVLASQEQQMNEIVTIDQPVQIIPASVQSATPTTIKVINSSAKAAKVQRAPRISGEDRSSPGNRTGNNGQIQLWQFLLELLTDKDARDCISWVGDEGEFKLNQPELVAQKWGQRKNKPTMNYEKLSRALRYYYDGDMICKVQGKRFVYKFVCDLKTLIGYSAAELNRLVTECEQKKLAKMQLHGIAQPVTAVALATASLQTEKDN
# How it was run: as §1
# ERG = target: T4, ERG (Homo sapiens, UniProt P11308 1-479)
# T4 sequence: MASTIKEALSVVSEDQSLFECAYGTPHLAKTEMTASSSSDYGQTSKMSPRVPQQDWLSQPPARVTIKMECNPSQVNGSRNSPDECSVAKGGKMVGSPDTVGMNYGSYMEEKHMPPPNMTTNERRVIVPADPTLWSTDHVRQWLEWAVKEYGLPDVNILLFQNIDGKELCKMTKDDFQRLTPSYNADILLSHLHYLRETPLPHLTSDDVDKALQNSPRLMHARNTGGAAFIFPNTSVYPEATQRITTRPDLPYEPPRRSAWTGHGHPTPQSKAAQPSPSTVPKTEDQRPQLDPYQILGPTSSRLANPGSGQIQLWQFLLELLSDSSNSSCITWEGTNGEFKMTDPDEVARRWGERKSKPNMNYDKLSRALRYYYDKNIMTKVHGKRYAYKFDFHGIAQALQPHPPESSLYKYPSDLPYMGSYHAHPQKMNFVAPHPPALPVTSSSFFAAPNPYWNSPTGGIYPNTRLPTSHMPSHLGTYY
# How it was run: as §1
# ELF1 = ELF1 (Homo sapiens, UniProt P32519 1-619)
# Chain of ELF1 (P32519 whole entry): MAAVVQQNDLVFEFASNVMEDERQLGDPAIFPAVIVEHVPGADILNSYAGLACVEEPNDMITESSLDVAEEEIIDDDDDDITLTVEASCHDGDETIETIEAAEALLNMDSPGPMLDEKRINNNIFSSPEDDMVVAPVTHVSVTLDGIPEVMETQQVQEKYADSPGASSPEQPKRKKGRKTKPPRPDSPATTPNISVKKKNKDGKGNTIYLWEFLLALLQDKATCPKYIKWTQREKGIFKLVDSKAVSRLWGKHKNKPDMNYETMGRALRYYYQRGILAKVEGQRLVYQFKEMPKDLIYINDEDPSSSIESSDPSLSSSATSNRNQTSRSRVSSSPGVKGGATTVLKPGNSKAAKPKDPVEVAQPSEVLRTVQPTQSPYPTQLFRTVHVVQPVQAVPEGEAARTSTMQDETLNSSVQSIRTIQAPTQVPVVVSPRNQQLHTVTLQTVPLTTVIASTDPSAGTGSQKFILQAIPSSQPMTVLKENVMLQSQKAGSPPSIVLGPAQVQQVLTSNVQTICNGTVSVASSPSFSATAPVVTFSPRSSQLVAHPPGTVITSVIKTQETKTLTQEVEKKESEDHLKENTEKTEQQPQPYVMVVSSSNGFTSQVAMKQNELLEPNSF
# How it was run: as §1
# EHF = target: T5, EHF (Homo sapiens, UniProt Q9NZC4 1-300)
# T5 sequence: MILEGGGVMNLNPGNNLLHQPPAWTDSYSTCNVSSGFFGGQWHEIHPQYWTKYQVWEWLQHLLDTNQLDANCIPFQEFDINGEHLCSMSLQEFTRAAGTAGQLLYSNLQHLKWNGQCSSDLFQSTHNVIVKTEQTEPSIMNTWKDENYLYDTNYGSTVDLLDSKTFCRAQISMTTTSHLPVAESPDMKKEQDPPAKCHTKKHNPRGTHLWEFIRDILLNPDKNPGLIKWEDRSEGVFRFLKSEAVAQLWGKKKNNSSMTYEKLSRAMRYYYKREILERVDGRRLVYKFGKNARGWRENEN
# How it was run: as §1
# SPI1 = SPI1 (Homo sapiens, UniProt P17947 1-270)
# How it was run: as §1
# SPIB = SPIB (Homo sapiens, UniProt Q01892 1-262)
# Chain of SPIB (Q01892 whole entry): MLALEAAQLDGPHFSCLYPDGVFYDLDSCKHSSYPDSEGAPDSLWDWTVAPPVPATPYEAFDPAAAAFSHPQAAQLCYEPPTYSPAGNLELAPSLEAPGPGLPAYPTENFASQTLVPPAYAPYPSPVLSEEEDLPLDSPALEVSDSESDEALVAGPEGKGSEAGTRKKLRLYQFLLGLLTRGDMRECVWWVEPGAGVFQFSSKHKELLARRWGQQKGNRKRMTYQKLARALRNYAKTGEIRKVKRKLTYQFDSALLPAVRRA
# How it was run: as §1
# ELK3 = target: T6, ELK3 (Homo sapiens, UniProt P41970 1-407)
# T6 sequence: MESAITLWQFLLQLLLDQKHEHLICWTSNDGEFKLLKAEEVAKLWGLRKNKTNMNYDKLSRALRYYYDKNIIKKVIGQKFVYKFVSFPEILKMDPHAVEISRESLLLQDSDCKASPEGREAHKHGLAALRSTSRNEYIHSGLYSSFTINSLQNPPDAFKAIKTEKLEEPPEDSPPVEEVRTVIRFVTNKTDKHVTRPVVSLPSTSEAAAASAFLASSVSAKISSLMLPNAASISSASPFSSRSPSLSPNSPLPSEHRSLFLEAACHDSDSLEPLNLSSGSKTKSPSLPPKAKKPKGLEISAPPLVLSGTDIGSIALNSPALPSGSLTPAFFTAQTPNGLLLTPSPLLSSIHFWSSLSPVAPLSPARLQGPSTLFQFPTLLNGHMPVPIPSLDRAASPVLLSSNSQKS
# How it was run: as §1
sequence,measurement,setting,value
TTTCAT,binding signal,FLI1,"1.11 fold enrichment (6-mer frequency, TF over GST control)"
same,binding signal,ELK1,"1.09 fold enrichment (6-mer frequency, TF over GST control)"
same,binding signal,GABPA,"1.22 fold enrichment (6-mer frequency, TF over GST control)"
same,binding signal,ERG,"1.15 fold enrichment (6-mer frequency, TF over GST control)"
same,binding signal,ELF1,"1.18 fold enrichment (6-mer frequency, TF over GST control)"
same,binding signal,EHF,"1.17 fold enrichment (6-mer frequency, TF over GST control)"
same,binding signal,SPI1,"1.14 fold enrichment (6-mer frequency, TF over GST control)"
same,binding signal,SPIB,"1.22 fold enrichment (6-mer frequency, TF over GST control)"
same,binding signal,ELK3,"1.15 fold enrichment (6-mer frequency, TF over GST control)"
